# PL synth Enamine: phospholipid synthesis inhibitors, CHO cells, primary screen, ZR-82 cells, Enamine library, screen 3; calls only at 10 µM; ZR-82 CHO cells, pyrene fatty acid UV survival, CellTiter Blue; peroxisome-deficient CHO-K1 mutant line; plus DGAT-1, DGAT-2 and ACAT inhibitors; hit rate 0.4% among 20,000;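 active = cell survival signal 2 SD away from solvent-only control wells, confirmed on one or two retests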;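 note: 3 h compound exposure then viability read about one day after UV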
# Calls only; 0 = inactive; + = active, no number. The entries come from a sample that favours hits as a whole.
SMILES,PL synth Enamine
Brc1ccccc1C=C(c1nc2ccccc2s1)c1nc2ccccc2s1,0
CCC(CO)[n+]1c(C)cc(C=C2Sc3ccccc3N2Cc2ccccc2)cc1C (centres undefined),+
Cc1cc([N+](=O)[O-])ccc1NP1(=O)/C(=C2/N(C)c3ccccc3C2(C)C)C=NN1c1ccccc1 (centres undefined),0
S=C(NNc1ccnc2cc(Cl)ccc12)NC1CCCCC1,0
CC(=O)c1c(C)[nH]c(C(=O)OCC(C)C)c1C,0
COc1cc(-c2nn(CN3CCc4ccccc4C3)c(=S)o2)cc(OC)c1OC,0
Oc1ccc(/C=N/N=C/C2=C(N3CCOCC3)C(=C\c3ccccc3)/CC2)c(O)c1,0
O=[N+]([O-])c1cccc2nsnc12,0
CN1/C(=C\P(=Nc2cccc3ccccc23)(Oc2cccc3ccccc23)c2ccccc2)C(C)(C)c2ccccc21 (centres undefined),0
CCOc1cc2c(cc1CNCc1cc(Cl)c(OC(C)C)c(OC)c1)OC(C)C2 (centres undefined),0
O=C1Nc2ccccc2/C1=N\N=C\C1=C(N2CCOCC2)C(=C\c2ccccc2)/CC1,+
S=C(NNc1ccnc2cc(Cl)ccc12)Nc1ccc(Cl)cc1,0
FC(F)Sc1nc(-c2ccccc2)c(-c2ccccc2)n1C(F)F,0
CCOC(=O)NC(n1ccnc1)C(F)(F)C(F)(F)C(F)(F)C(F)F (centres undefined),0
O=S(=O)(Nc1ccc2c(c1)CCC2)c1ccc(Br)cc1,+
O=[N+]([O-])c1ccc2[nH]c(O)c(N=Nc3ccc(Cl)c(Cl)c3)c2c1,0
c1cc2c(cc1-c1csc(N3CCOCC3)n1)OCCO2,0
Nc1[nH]c(=O)[nH]c(=O)c1N=Nc1ccc2c(c1)OCCO2,0
CS(=O)(=O)c1ccc(NS(=O)(=O)c2ccccc2[N+](=O)[O-])cc1,0
O=S(=O)(c1ccc(F)c(F)c1)N1CCN(c2nnnn2-c2ccccc2)CC1,0
Fc1ccc(NC(=S)NNc2ccnc3cc(Cl)ccc23)cc1,0
Nc1nc(-c2ccccc2)c(N=Nc2ccc3c(c2)OCCO3)s1,+
CCN1C(=Cc2cc(C)[n+](N3CCN(C)CC3)c(C)c2)Sc2ccccc21,0
FC(F)n1c(=S)n(C(F)F)c2ccccc21,0
Oc1ccc(-c2[nH]ncc2-c2cnc[nH]2)c(O)c1,0
SMILES,PL synth Enamine
Cc1cc(NP2(=S)C3=C(N4CCCCC4)CC(C)(C)CC3=NN2c2ccccc2)n(-c2ccccc2)n1 (centres undefined),0
C(=N\n1c(-c2ccco2)csc1=NCCc1ccccc1)/c1ccco1,0
Cc1cc(=S)[nH]c2ccccc12,0
C(=C\c1cn(-c2ccccc2)nc1-c1cc2ccccc2o1)/c1nc2ccccc2s1,+
c1csc(Cn2nnnc2SCc2cc(-c3cccs3)on2)c1,0
C(=N\N1CCCCC1)/c1ccc2c(c1)OCO2,0
O=S(=O)(Nc1ccc2c(c1)OCCO2)c1ccc2c(c1)CCCC2,0
CCOC(=O)c1c(C)[nH]c(C(=O)O)c1C,0
Oc1c(N=Nc2ccc3c(c2)OCO3)sc2ccccc12,0
COc1ccc(OC)c(N=Nc2c(C)nn(-c3ccccc3)c2N)c1,0
Clc1cccc(CSc2nnc(-c3ccc4c(c3)OCO4)o2)c1,0
c1ccc(-c2nnc(-c3ccc4c(c3)OCO4)nc2-c2ccccc2)cc1,0
CCC1(C)Oc2ccccc2C2CC(c3ccccc3)=NN21 (centres undefined),0
O=C(Cn1nnc(-c2ccc(Br)cc2)n1)c1ccc2c(c1)OCO2,0
Clc1cccc(NN=C2c3ccccc3-c3ccccc32)c1,+
Cc1sc2nc(-c3cccs3)nc(NCCCNC(C)(C)C)c2c1C,0
O=C(NNc1ccnc2cc(Cl)ccc12)c1ccc(=O)[nH]n1,0
CC(C)NC(=S)N/N=C/C=C1/N(C)c2ccccc2C1(C)C,0
CC(=O)c1sc(NC(=O)CCn2[nH]c(=O)ccc2=O)nc1C,0
CC(C)(C)C(=O)/C=c1\s/c(=C\c2cccs2)c(=O)n1Cc1cc(=O)n2ccsc2n1,0
Oc1c(Br)cc(/C=C/c2nc3ccccc3s2)cc1Br,0
CN=c1scc(-c2ccc(F)cc2)n1/N=C(\C)c1ccc(O)cc1O,0
Clc1ccc(NN=C2c3ccccc3-c3ccccc32)cc1Cl,0
Cc1nc(N)sc1N=Nc1cccc2ccccc12,+
CCN(C(=O)c1cc(Br)c(Br)s1)C1CCS(=O)(=O)C1 (centres undefined),0
SMILES,PL synth Enamine
Cc1nn(-c2ccccc2)c(N)c1N=Nc1ccc2ccccc2c1,0
CN=c1scc(-c2ccc(Br)cc2)n1/N=C/c1ccc(Cl)cc1,0
NC(c1c(O)ccc2ccccc12)P(=O)(O)O (centres undefined),0
Nc1nc(-c2ccccc2)c(N=Nc2ccc3c(c2)OCO3)s1,+
COC(=O)c1cc(/C=C/C(=O)O)oc1C,0
NCCN1C(=O)CSC1=O,0
Cc1ccc(-c2csc(=NC(C)C)n2/N=C/c2ccc(Cl)cc2)cc1C,+
CC1C/C(=N\NC(=S)NC2CCCCC2)CC(C)(C)C1 (centres undefined),+
Cc1ccc2nc(COC(=O)CN3C(=O)NC4(CCCC4)C3=O)cc(=O)n2c1,0
CCCCN(CCCC)[P+](Nc1n[nH]c(=O)[nH]c1=O)(N(CCCC)CCCC)N(CCCC)CCCC,+
CCN(CC)P(/C=C1/N(C)c2ccccc2C1(C)C)(=Nc1ccc(C)cc1C)c1ccccc1 (centres undefined),+
O=S(=O)(c1ccc(Sc2ccccc2)nc1)N1CCCC1,0
c1ccc(C2=NN3C(C2)c2ccccc2OC32CCCCC2)cc1 (centres undefined),0
Nc1nc(=O)c2cccnc2s1,0
Cc1nn(Cc2cc(-c3ccco3)on2)c(C)c1S(=O)(=O)N1CCOCC1,0
FC(F)(F)c1cc(NC(=S)Nc2ccc(Cl)c(Cl)c2)ccc1Cl,+
CCCc1cc(=O)[nH]c(SCc2cn3ccccc3n2)n1,0
c1ccc(C2=NN3C(C2)c2ccccc2OC32CCCC2)cc1 (centres undefined),0
FC(F)Oc1ccc(NC(=S)NC2CCCCCCC2)cc1,+
CN1/C(=C\C=Nc2ccccc2N)C(C)(C)c2ccccc21,+
Cc1nnc(SCc2nnc(-c3ccc(Br)cc3)o2)n1C1CC1,0
CC(C)N=c1scc(-c2ccc(Cl)c(Cl)c2)n1/N=C/c1ccc2c(c1)OCCO2,0
Cn1/c(=N/N=C/c2cn(-c3ccccc3)nc2-c2cc3ccccc3o2)sc2ccccc21,0
c1ccc(-n2c(Sc3ncccn3)nnc2C2COc3ccccc3O2)cc1 (centres undefined),0
O=P1(N2CCCCC2)C=C(c2ccccc2)OC(c2ccccc2)=C1,0
SMILES,PL synth Enamine
S=C(NNc1ccnc2cc(Cl)ccc12)Nc1ccc(Cl)cc1Cl,+
Cc1cc(C(C)(C)C)cc(C)c1CSc1nc(=S)c2ccccc2[nH]1,0
Nc1nc(CSc2nnnn2C2CCCC2)nc(Nc2ccc(F)cc2)n1,0
Fc1ccc(NC(=S)Nc2ccc(Cl)c(C(F)(F)F)c2)cc1Cl,0
Cc1nn(-c2ccccc2)c2c1P(=S)(Nc1ccc([N+](=O)[O-])cc1)/C(=C1/N(C)c3ccccc3C1(C)C)C=N2 (centres undefined),0
O=[N+]([O-])c1ccc(N2CCNCC2)cc1NC1C2CC3CC(C2)CC1C3 (centres undefined),+

# Source: PubChem (Zoeller Lab, School of Medicine, Boston University)
